Molecules are shown by their SMILES. About 1,100 (1.7%) of roughly 63,000 compounds were called active. The sample holds actives, similar compounds and a random draw of the others, so the mix is not that of the screen. Rule as the data show it: active = cytotoxicity above about 50%; inactive = the rest. Measured potencies and affinities stand elsewhere.

The assay is described as follows: HPDE-C7 pancreatic duct cell viability loss – fluorescence, HTS (AID 430).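 Also: cells exposed to compound for 48 hours before viability readout; 0% = vehicle and 100% = reference cytotoxic drug.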 The settings on record: HPDE-C7 pancreatic duct cells viability, at 10 µM, hits give high values.
For `COc1ccc(C2c3c(oc4c(C)cc(C)cc4c3=O)C(=O)N2Cc2cccnc2)cc1OC` (centres undefined), the cytotoxicity is 43.3% (inactive).
Next, `CC1(C)Cc2c(c(N3CCOCC3)nc3sc(C(=O)N4CCCCC4)c(N)c23)CO1`: -5.3% (inactive).
Consider `CCCn1c(Sc2nnnn2-c2ccccc2)n[nH]c1=O`, for which the cytotoxicity was -7.4% (inactive).
Next, `COc1ccc(OC)c(NS(=O)(=O)c2ccc(N3CCCC3=O)cc2)c1`: 75.9% (active); `O=C(Nc1cc(Cl)ccc1O)c1cc2n(n1)C(C(F)(F)F)CC(c1ccc3c(c1)OCO3)N2` (centres undefined): -8.7% (inactive).
To `CCOc1ccc(C)cc1S(=O)(=O)NC1CCCCC1` belongs 4.3% (inactive).
Next, `CCOc1ccc(-c2n[nH]c(C)c2Oc2ccc(OC)cc2)c(O)c1`: 5.9% (inactive).
In the case of `CC1(C)CC(=O)C(C=NC2CCCCC2)=C(O)C1`, the cytotoxicity was -6.9% (inactive).
Take `O=C(c1ccco1)N1CCN(c2nc(C3CC3)nc3sc4c(c23)CCCC4)CC1`: the cytotoxicity is 53.5% (active).
To `COc1ccc(-c2noc(CSc3nc4ccccc4c(=O)n3-c3ccccc3)n2)cc1OC` belongs -10.3% (inactive); to `Nc1nonc1C(=O)NCCN=Cc1cc(Cc2ccccc2)cc(Br)c1O`, 87.2% (active); to `Cc1cc(=O)[nH]c(SCC2COC3(CCCCC3)O2)n1` (centres undefined), -12.2% (inactive).
For the compound `COc1ccccc1NC(=O)c1cc2n(n1)C(C(F)(F)F)CC(c1ccc3c(c1)OCO3)N2` (centres undefined), the cytotoxicity is 38.9% (inactive).
Next, `COC(=O)c1ccc(N2C(=O)CC(NCc3ccccc3)C2=O)cc1` (centres undefined): -3% (inactive); `C=CCn1c(=N)n(CC(=O)O)c2ccccc21`: -15.2% (inactive); `COc1cccc2sc(Nc3nnc(-c4ccccc4Cl)o3)nc12`: 52.9% (active).
Next, `CCn1c2c(c3cc(C(=O)O)ccc31)CCCC2=O`: -6.9% (inactive); `COc1ccc(C2CC(=O)N3C(=C2C#N)SCC3(O)c2ccccc2)cc1` (centres undefined): 10.4% (inactive); `Cc1ccc(N2CCN(C(=O)c3ccccc3)CC2)c(C)c1`: -29.9% (inactive).
With `CC(=O)c1cccc(NC(=O)Cc2cccs2)c1`, the cytotoxicity is -5.3% (inactive).
Next, `COc1ccc(OC)c(CC(NC(C)=O)C(=O)NC2CCN(c3nc(C)cc(C)c3C#N)CC2)c1` (centres undefined): -6.9% (inactive).
To `CCCOc1ccc(S(=O)(=O)NCCN2CCOCC2)c2ccccc12` belongs -13.1% (inactive); to `COc1cc2c(cc1OC)C1=C(C#N)CN(CC(=O)O)CN1CC2`, -4.5% (inactive); to `CCN1CCN(c2ncnc3c2cnn3-c2ccc(C)cc2C)CC1`, -8.1% (inactive).
On to `COc1cccc2sc(Nc3nnc(-c4cccs4)o3)nc12`, for which the cytotoxicity is 65.3% (active).
With `COc1ccc(-n2c(Cc3cccn3C)nnc2SCC(=O)NC2CCCC2)cc1`, the cytotoxicity is -16% (inactive).
On to `CCS(=O)(=O)c1nnnn1-c1ccccc1S(C)(=O)=O`, for which the cytotoxicity was 33.3% (inactive).
Consider `CCCSc1nnc(NC(=O)c2sc3nc(-c4cccs4)ccc3c2N)s1`, for which the cytotoxicity was 41.2% (inactive).
Consider `CCC(C)(C)n1nnnc1C(C(C)C)N1CCC(C(N)=O)CC1` (centres undefined), for which the cytotoxicity is 5.6% (inactive).
As to `C=CCn1cnc2c(c1=O)c1nc3ccccc3nc1n2/N=C/c1cccc(OC)c1OC`, the cytotoxicity was 46.6% (inactive).
`CCOc1ccc(CCNC(=O)Cn2c(-c3nonc3N)nc3ccccc32)cc1OCC`: the cytotoxicity was -22.9% (inactive).
To `COc1ccc(CN2CN(C(C)C)CSC2=S)cc1` belongs 50.5% (active); to `Cc1ccc(-c2csc(N3CCC(NS(=O)(=O)c4ccc5c(c4)OCCO5)CC3)n2)cc1`, 54.6% (active).
Turning to `CCOC(=O)c1c(N)n[nH]c1-c1ccc(OC)cc1`, the cytotoxicity is 2.4% (inactive).
With `CCc1oc2ccccc2c1C(=O)CCN1CCCCC1`, the cytotoxicity was -17.7% (inactive).
To `O=C(NCc1ccco1)C1OCCc2ccccc21` (centres undefined) belongs -15.1% (inactive); to `CCOC(=O)c1cccc(C(=O)OCC)n1`, -1% (inactive).
To `CC(C)Cc1nc(N2CCOCC2)c(C#N)c2c1CCC2` belongs 74.1% (active); to `CCOC(=O)c1ccc(N=c2sc(C(=O)OC)cc(=O)n2CCCN2CCOCC2)cc1`, -17.7% (inactive).
Next, `O=S(=O)(c1ccccc1)C1(S(=O)(=O)c2ccccc2)CCCC1`: -3.4% (inactive); `O=C(Nc1nnc(C2CCCCC2)s1)c1ccc(Br)s1`: 7% (inactive); `Cc1nn(CCCNC(=O)C2CCCO2)cc1Br` (centres undefined): -8.3% (inactive).
Turning to `Cc1ccc(S(=O)(=O)n2nc(OC(=O)c3c(-c4ccccc4Cl)noc3C)cc2N)cc1`, the cytotoxicity was 79.3% (active).
To `COc1ccccc1N1CCN(C(=O)N2CCOCC2)CC1` belongs -6.9% (inactive).
To `c1ccc2[nH]c(-c3ccnc4ccccc34)nc2c1` belongs 3% (inactive).
Turning to `COc1cccc2[nH]c3c(N4CCN(Cc5ccc6c(c5)OCO6)CC4)ncnc3c12`, the cytotoxicity is 47.6% (inactive).
Next, `C=CCn1c(SCC(=O)O)nnc1-c1cccc(Cl)c1`: 5.9% (inactive).
To `COC(=O)C1(C)NC(c2cccs2)C2C(=O)N(c3ccc(F)cc3)C(=O)C21` (centres undefined) belongs 3.3% (inactive).
As to `COc1ccc(NC(=O)c2cnc3ccccn3c2=O)c(OC)c1`, the cytotoxicity is 1% (inactive).
To `OC(CN1CCN(c2cccc(C(F)(F)F)c2)CC1)c1c[nH]c2ccccc12` (centres undefined) belongs 26.7% (inactive); to `CC1(N2CCOCC2)CC2(O)C(=[N+]1[O-])CCc1nonc12` (centres undefined), 12.8% (inactive).
For `COc1ccc(C2c3c(-c4ccccc4O)n[nH]c3C(=O)N2CCc2ccc(OC)c(OC)c2)cc1` (centres undefined), the cytotoxicity is 36.9% (inactive).
As to `CCCC1COC(Cn2cncn2)(c2ccc(C)cc2)O1` (centres undefined), the cytotoxicity was -5.7% (inactive).
On to `CCCCCCNC(=O)C(C#N)c1nc2ccccc2nc1N1CCOCC1` (centres undefined), for which the cytotoxicity was 20.3% (inactive).
To `CC(Oc1ccc(Cl)cc1Cl)C(=O)NCCCn1ccnc1` (centres undefined) belongs -1.6% (inactive); to `c1ccc(Cn2nnnc2CN2CCN(Cc3ccc4c(c3)OCO4)CC2)cc1`, -5.8% (inactive).
Next, `N#CC1=C(SCC(=O)c2ccccc2)NC2=C(C(=O)CCC2)C1c1ccco1` (centres undefined): 54.3% (active).
Next, `CCn1c(=O)cc(SCC(=O)Nc2cccnc2)c2ccccc21`: -11.6% (inactive); `COc1ccc(CNC(=O)c2cc(-c3ccccc3O)n[nH]2)cc1`: -14.7% (inactive).
For `CN1CCN(c2nc(-c3cccnc3)nc3ccccc23)CC1`, the cytotoxicity is -0.2% (inactive).
Next, `Cc1nc(NC2=NCN(Cc3ccc4c(c3)OCO4)CN2)nc2ccccc12`: 2.1% (inactive); `COc1ccccc1CNC(=O)CN(c1ccc(C)cc1)S(=O)(=O)c1c(C)n[nH]c1C`: 4.9% (inactive); `CCCn1c(NC(=O)c2ccccc2)nc2ccccc21`: -20.2% (inactive).
In the case of `CCC(C)n1ncn(-c2ccc(N3CCN(c4ccc(OCC5COC(Cn6cncn6)(c6ccc(Cl)cc6Cl)O5)cc4)CC3)cc2)c1=O` (centres undefined), the cytotoxicity is 65.7% (active).
To `COc1ccccc1Oc1ccc(S(=O)(=O)N2CCOCC2)cc1S(=O)(=O)N1CCOCC1` belongs -10.8% (inactive).
To `O=C(Nc1ccon1)c1cccc(S(=O)(=O)N2CCCC2)c1` belongs -18.1% (inactive); to `O=C(Nn1cnnc1)c1cc(-c2ccccn2)nc2ccccc12`, 2.7% (inactive).
Next, `CCOCCCNC(=O)N[C@@H](Cc1ccccc1)C(=O)OC`: 0.6% (inactive).
On to `[O-][n+]1onc2c1CCc1nnc(-c3ccccc3)cc1-2`, for which the cytotoxicity is 5.5% (inactive).
Turning to `N#C/C(=C(/O)CN1CCOCC1)c1nc2ccccc2s1`, the cytotoxicity was 1.3% (inactive).
`COC(=O)CCC(=O)Nc1sc2c(c1C#N)CCCC2`: the cytotoxicity was -8% (inactive).
To `CCN(CC)c1ccc2c(c1)C(=O)N(C)C2=O` belongs 11.6% (inactive); to `Cc1ccc(C)c(N2CCN(C(=O)C3CCCN(S(=O)(=O)c4cnc[nH]4)C3)CC2)c1` (centres undefined), -3.6% (inactive).
In the case of `COC(=O)CCCCCNc1ccc(C(=O)OC)cc1N`, the cytotoxicity is -12.1% (inactive).
Next, `O=C(O)CCCC(=O)Nc1nc(-c2ccccc2)cs1`: 6.9% (inactive).
Regarding `O=C(C1CCN(c2nnc(-n3cccc3)s2)CC1)N1CCN(Cc2ccc3c(c2)OCO3)CC1`, the cytotoxicity is -3.5% (inactive).
To `CCCC(C)NC(=O)c1ccc(F)cc1` (centres undefined) belongs -1.2% (inactive); to `N#CC1=C(N)n2c(s/c(=C\c3ccco3)c2=O)=C(C#N)C1c1ccco1` (centres undefined), 12.3% (inactive).
Next, `Cc1nn(CCCC(=O)N2CCc3ccccc3C2)c(=O)c2cc3sccc3n12`: -7.2% (inactive); `CCc1nnc(NC(=O)CSc2nc3c(cc2C#N)CCC3)s1`: 30.8% (inactive); `Cn1c(OCc2cccnc2)nc2c1c(=O)n(Cc1ccccc1)c(=O)n2C`: 25% (inactive).
To `Cc1cc(N2C(=O)C(=O)/C(=C(/O)c3ccc(F)cc3)C2c2ccc(Cl)cc2)no1` (centres undefined) belongs 34.6% (inactive).
For `N=c1cc(C2(O)CCCCC2)n2c(nc3ccccc32)s1`, the cytotoxicity is 51.1% (active).
Next, `COc1cccc(C2C(C#N)=C(N)OC3=C2C(=O)CCC3)c1OC(=O)c1ccco1` (centres undefined): -11.1% (inactive); `CCOC(=O)Cc1nnc2c(Nc3ccc(Cl)cc3)nc3nonc3n12`: 68.3% (active).
With `CCOC(=O)c1ccc(NC(=O)c2cc(S(=O)(=O)N3CCOCC3)ccc2O)cc1`, the cytotoxicity is 3.3% (inactive).
To `Cc1nnc(SCC(=O)Nc2cc(C(F)(F)F)ccc2N2CCOCC2)o1` belongs 12.9% (inactive); to `COc1ccc(NC(=O)C2CCCN2S(=O)(=O)c2cccc3cccnc23)c(OC)c1` (centres undefined), 5.8% (inactive); to `O=C(O)CCN1C(=O)C(=C2CCCCCC2)SC1=S`, -8.4% (inactive).
Next, `O=C(CSc1nnnn1-c1ccccc1)CSc1nnnn1-c1ccccc1`: -2.1% (inactive); `OCCN1CCN(c2nc(-c3ccccc3)c3cc(Cl)ccc3n2)CC1`: 67.2% (active); `CCOc1ccc(NS(=O)(=O)c2ccc(NS(C)(=O)=O)cc2)cc1`: -4.7% (inactive).
To `CCOC(=O)N1CCC(N(C(=O)Nc2ccccc2)C(C)CC)CC1` (centres undefined) belongs -4.7% (inactive); to `O=C(c1ccco1)N1c2ccccc2Sc2ccccc21`, 4.4% (inactive).
